Drawing on PubChem BioAssay, this text covers z-score for 35 compounds.

Unmarked numbers belong to inactive results. Activity calls are given as the source filed them. Unless noted, how the calls were made is not given here.

One test can be described thus: P. aeruginosa biofilm formation inhibitors, primary screen, PAO1 strain, BacTiter-Glo luminescence, LB-PBS (AID 1144). Conditions: 12 h, higher = more signal.
Regarding `Cc1ccc(F)cc1S(=O)(=O)N[C@@H]1CCN(Cc2ccc3c(c2)OCO3)C1`, the z-score is -0.455.

For `COCCOC(=O)N1C(=O)[C@@]2(c3cc(C#CC4(O)CCCCCC4)ccc31)[C@H](c1ccc(OCCO)cc1)N1[C@H](c3ccccc3)[C@H](c3ccccc3)OC(=O)[C@H]1[C@@H]2C(=O)N1CCCCCCC1`, the z-score is -0.227. As to `CC(c1ccccc1)C(O)C1C=CC2C(=O)N(c3ccccc3)C(=O)C2N1Nc1ccc(C#N)cc1` (stereo not drawn), the z-score is -1.26. The same measure, in the same setting: with `COC(=O)C(CC#Cc1ccc2c(c1)[C@]1(C(=O)N2)[C@H](c2ccc(O)cc2)N2[C@H](c3ccccc3)[C@H](c3ccccc3)OC(=O)[C@H]2[C@@H]1C(=O)N1CCc2cc(OC)c(OC)cc2C1)C(=O)OC` the figure was 0.786; with `C[N+](C)(C)CCCCCCNC(=O)[C@H]1C[C@H]2C(=O)NCC(=O)N2[C@H]1c1cccc(OCCO)c1`, 0.052. Same read-out and setting: the value for `COC(=O)c1c(CC[C@@H](CO)NC(=O)N[C@@H](Cc2ccccc2)Cn2cc(-c3cncn3C)nn2)oc(C(C)=O)c1C(=O)OC` was -0.662; that for `O=C1O[C@@H](c2ccccc2)[C@@H](c2ccccc2)N2[C@@H](c3ccc(O)cc3)[C@]3(C(=O)Nc4ccc(C#CC5=CCCCC5)cc43)[C@@H](C(=O)N3CCCCCCC3)[C@H]12` was -0.815.

With `COC(=O)C1=CC(CCCO)=CC(C2CC2)N(Cc2cccc(OC(F)(F)F)c2)C=C1C(=O)OC` (stereo not drawn), the z-score was -0.393.

Consider `COCCOC(=O)N1C(=O)[C@@]2(c3cc(C#CCC(C(=O)OC)C(=O)OC)ccc31)[C@H](C(=O)N1CCCCCCC1)[C@H]1C(=O)O[C@H](c3ccccc3)[C@H](c3ccccc3)N1[C@@H]2c1ccccc1OCCO`, for which the z-score is -0.728. Same read-out and setting: with `COCCOC(=O)N1C(=O)[C@@]2(c3cc(C#CCCO)ccc31)[C@H](c1ccccc1OCCO)N1[C@H](c3ccccc3)[C@H](c3ccccc3)OC(=O)[C@H]1[C@@H]2C(=O)N1CCc2cc(OC)c(OC)cc2C1` the figure was 0.609; with `COC(=O)[C@@H]1N=C(c2ccc(OCCCO)cc2)O[C@@H]1c1ccccc1CN=[N+]=[N-]`, -0.245. Same read-out and setting: the value for `COC(=O)[C@H](Cc1ccc(O)cc1)N1CC2=CCCC=C[C@@H]2[C@H]1[C@H](O)Cc1ccccc1` was -1.21; that for `C=CC[C@@]1(C(=O)N(C)C)N=C(c2ccc(OCCCO)cc2)O[C@@H]1c1ccccc1` was 0.442.

The next test in a line: CREB reporter modulators without forskolin, primary screen, cell-based, PC12, CRE-LacZ reporter, unstimulated (AID 1145). Conditions: no forskolin, luminescence, 4.5 h, higher = more signal, called active from +8 up or from −8 down.
In the case of `CO[C@H]1O[C@H](CO)[C@@H](OC(=O)Nc2ccccc2)[C@@H]2OC(=O)[C@H](Cc3ccccc3)C/C=C/C[C@@H](Cc3ccccc3)C(=O)O[C@@H]12`, the z-score is 0.512. Same read-out and setting: the value for `CCCCC(=C=CC[C@@H](O)c1ccc(OCCO)cc1)C[C@@H](O)c1ccccn1` was 14.6 (active). The same measure, in the same setting: the value for `C=CCC(OC(C)=O)[C@@H]1[C@@H](N(Cc2cccc3ccccc23)C(=O)c2ccc(-c3ccccc3)cc2)c2cc(OCCCO)ccc2N1C(=O)c1ccc2ccccc2n1` (stereo partly drawn) was 0.106; that for `COCCOC(=O)N1C(=O)[C@@]2(c3cc(C#CC4(O)CCCCCC4)ccc31)[C@H](c1ccc(OCCO)cc1)N1[C@H](c3ccccc3)[C@H](c3ccccc3)OC(=O)[C@H]1[C@@H]2C(N)=O` was 0.468; that for `COc1ccc([Si](C)(C)[C@H]2[C@H](CCO)O[C@@]3(C(=O)N(Cc4ccc(N5CCOC5=O)cc4)c4ccccc43)[C@@H]2C)cc1` was 2.2. The same measure, in the same setting: the value for `Cc1c(-c2ccc(-c3ccc(Cl)c(Cl)c3)o2)nc(-c2ccccc2)c2c1CO[Si]2(C(C)C)C(C)C` was -0.882. In the case of `O=C1OCCC=C[C@H]2OC34C=CCN(CCN5CCOCC5)C(=O)[C@H]3N(CCCO)C(=O)[C@@H]4C12` (stereo partly drawn), the z-score was -0.354. Same read-out and setting: the value for `COC(=O)[C@@]1(Cc2ccc(F)cc2)[C@H]2c3cc(C(=O)N(C)C)n(CCO)c3C[C@H]2CN1C(=O)c1ccccc1` was 0.773. Still for that read-out and setting: the value for `CC(C)C[C@H]1NC(=O)[C@@H](C)NC(=O)[C@@]23C(=O)N[C@@H](Cc4ccccc4)C2[C@H](C)[C@@]2(C)O[C@H]2C3/C=C/C/C=C\CNC1=O` (stereo partly drawn) was 1.94. Same read-out and setting: with `N#Cc1ccc(C(O)C2C=CC3C(=O)N(c4ccccc4)C(=O)C3N2Nc2ccc([N+](=O)[O-])cc2)cc1` (stereo not drawn) the figure was -0.0696; with `CN(C)CCCC[C@@H]1NC(=O)[C@@H]2C[C@H](C(=O)NCc3ccc(F)cc3)[C@H](c3ccc(O)cc3)N2C1=O`, 0.557. With `CC(=O)c1ccc(C(O)C2C=CC3C(=O)N(C)C(=O)C3N2NC(=O)OC(C)(C)C)cc1` (stereo not drawn), the z-score is 0.246. The same measure, in the same setting: with `CO[C@H]1O[C@H](CO)[C@@H](OC(=O)Nc2ccc3c(c2)OCO3)[C@@H]2OC(=O)[C@@H](Cc3ccccc3)C/C=C/C[C@H](Cc3ccccc3)C(=O)O[C@@H]12` the figure was 0.951.

Regarding `O=C1NC(=O)C2C1C=CC(C(O)c1cccc(O)c1)N2Nc1ccc(Cl)cc1Cl` (stereo not drawn), the z-score was 0.629. Still for that read-out and setting: with `Cc1ccc(S[C@]2(C(=O)NCCCN(C)C)CC(=O)N(Cc3ccccc3Cl)[C@@H]2c2ccc(CO)cc2I)cc1` the figure was 0.0924; with `O=c1cccc(-c2ccccc2C(F)(F)F)o1`, -0.471. With `COCCOC(=O)N1C(=O)[C@@]2(c3cc(C#CCC(C(=O)OC)C(=O)OC)ccc31)[C@H](c1ccc(OCCO)cc1)N1[C@H](c3ccccc3)[C@H](c3ccccc3)OC(=O)[C@H]1[C@@H]2C(=O)N1CCCCCCC1`, the z-score was -0.467. On the same count and under the same terms, the value for `C[C@H]1NC(=O)C([C@@H](C)OCc2ccccc2)NC(=O)[C@@]23C(=O)N[C@@H](Cc4ccccc4)C2[C@H](C)[C@@]2(C)O[C@H]2C3/C=C/C/C=C\CNC1=O` (stereo partly drawn) was 4.12; that for `COCC(=C=CC[C@@H](O)c1cccc(OCCO)c1)C[C@@H](O)COCc1ccccc1` was 5.99; that for `C=C(CCCC)C(=O)CC[C@H](OC(C)=O)c1ccccc1OCCO` was 8.25 (active). On the same count and under the same terms, with `CCC[C@@H]1C=C(C(=O)OCC)[C@H](c2ccccc2)N1S(=O)(=O)c1ccc(C)cc1` the figure was -0.527; with `COCCOC(=O)N1C(=O)[C@@]2(c3cc(C#CC4(O)CCCCCC4)ccc31)[C@H](C(=O)N1CCc3cc(OC)c(OC)cc3C1)[C@H]1C(=O)O[C@H](c3ccccc3)[C@H](c3ccccc3)N1[C@@H]2c1ccc(O)cc1`, 1.68; with `Cc1ccc(F)cc1S(=O)(=O)N[C@@H]1CCN(Cc2ccc3c(c2)OCO3)C1`, 1.22.

`COCCOC(=O)N1C(=O)[C@@]2(c3cc(C#CC4(O)CCCCCC4)ccc31)[C@H](c1ccc(OCCO)cc1)N1[C@H](c3ccccc3)[C@H](c3ccccc3)OC(=O)[C@H]1[C@@H]2C(=O)N1CCCCCCC1`: the z-score was 0.212. Same read-out and setting: the value for `CC(c1ccccc1)C(O)C1C=CC2C(=O)N(c3ccccc3)C(=O)C2N1Nc1ccc(C#N)cc1` (stereo not drawn) was -0.136; that for `COC(=O)C(CC#Cc1ccc2c(c1)[C@]1(C(=O)N2)[C@H](c2ccc(O)cc2)N2[C@H](c3ccccc3)[C@H](c3ccccc3)OC(=O)[C@H]2[C@@H]1C(=O)N1CCc2cc(OC)c(OC)cc2C1)C(=O)OC` was 0.918.

On to `C[N+](C)(C)CCCCCCNC(=O)[C@H]1C[C@H]2C(=O)NCC(=O)N2[C@H]1c1cccc(OCCO)c1`, for which the z-score was -0.675. Same read-out and setting: with `COC(=O)c1c(CC[C@@H](CO)NC(=O)N[C@@H](Cc2ccccc2)Cn2cc(-c3cncn3C)nn2)oc(C(C)=O)c1C(=O)OC` the figure was -0.491. On the same count and under the same terms, the value for `O=C1O[C@@H](c2ccccc2)[C@@H](c2ccccc2)N2[C@@H](c3ccc(O)cc3)[C@]3(C(=O)Nc4ccc(C#CC5=CCCCC5)cc43)[C@@H](C(=O)N3CCCCCCC3)[C@H]12` was 0.155; that for `COC(=O)C1=CC(CCCO)=CC(C2CC2)N(Cc2cccc(OC(F)(F)F)c2)C=C1C(=O)OC` (stereo not drawn) was -0.0243.

In the case of `COCCOC(=O)N1C(=O)[C@@]2(c3cc(C#CCC(C(=O)OC)C(=O)OC)ccc31)[C@H](C(=O)N1CCCCCCC1)[C@H]1C(=O)O[C@H](c3ccccc3)[C@H](c3ccccc3)N1[C@@H]2c1ccccc1OCCO`, the z-score was -0.475. The same measure, in the same setting: the value for `COCCOC(=O)N1C(=O)[C@@]2(c3cc(C#CCCO)ccc31)[C@H](c1ccccc1OCCO)N1[C@H](c3ccccc3)[C@H](c3ccccc3)OC(=O)[C@H]1[C@@H]2C(=O)N1CCc2cc(OC)c(OC)cc2C1` was 1.72. Same read-out and setting: the value for `COC(=O)[C@@H]1N=C(c2ccc(OCCCO)cc2)O[C@@H]1c1ccccc1CN=[N+]=[N-]` was -0.268; that for `COC(=O)[C@H](Cc1ccc(O)cc1)N1CC2=CCCC=C[C@@H]2[C@H]1[C@H](O)Cc1ccccc1` was 2.13. The same measure, in the same setting: with `C=CC[C@@]1(C(=O)N(C)C)N=C(c2ccc(OCCCO)cc2)O[C@@H]1c1ccccc1` the figure was 0.652.
